PubChem BioAssay (NCI)
About 83,000 compounds went through this panel and 20% of them were active in at least one assay; those are over-represented in the sample as a whole.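 Growth was measured after 48 h exposure to one concentration of compound in 96-well plates. Values under 10 count as active.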 Calls of active or inactive are those of the source.

Tested on: DU-145 prostate
Test: NCI-60 one-dose screen, 48 h (100 = growth as untreated, 0 = no growth, -100 = all killed)
Settings: 10 µM unless noted

Compound | growth
Cc1nc2sc(C(=O)Nc3cccc(Cl)c3C)c(N)c2cc1C(=O)/C=C/c1ccccc1 | 5.7% (active)
CN1CCN(Cc2ccc(NC(=O)c3cncc(C#Cc4cnc(N)cc4C#N)c3)cc2C(F)(F)F)CC1 | 21.1% (inactive)
c1cc(OCCN2CCCC2)ccc1CNc1ccc2nc(CCC3CCCCC3)[nH]c2c1 | 65.2% (inactive)
CCN(CC)CCOc1ccc2c(-c3ccccc3)c(-c3ccc(OC)cc3)c(=O)oc2c1 | 95.6% (inactive)
O=C1/C(=C/c2c[nH]c(=O)[nH]c2=O)SC(=S)N1Cc1ccccc1 | 102% (inactive)
CCN(CC)CCCNc1cc(OC)c(OC)c2cccnc12 | 90.3% (inactive)
COc1cc(Cc2cc(OC)c(O)c(OC)c2)cc(OC)c1O | 117% (inactive)
CSc1ccc(N2C(=N)C(=S)N(c3ccc(C)cc3)C2=O)cc1 | 104% (inactive)
CCOC(=O)/C(=C(/C)NCC(C)C)c1cc(O)c(O)c2c(C)cc(=O)[nH]c12 | 64.5% (inactive)
C/C(=C(\c1ccc(OCCN2CCCCCC2)cc1)c1ccc(OC(=O)c2ccccc2)cc1)c1ccc(Cl)cc1 | 66.1% (inactive)
COCCn1cc(-c2csc(-c3c[nH]c4ccc(F)cc34)n2)c2cccnc21 | 64.6% (inactive)
Cc1ccc2cnc(N)c(C#Cc3cc(C(=O)Nc4ccc(CN5CCN(C)CC5)c(C(F)(F)F)c4)cnc3C)c2c1 | -95% (active)
O=C(NNc1nc2cc(F)ccc2n2c(CN3CCOCC3)ccc12)c1ccccc1 | 23.6% (inactive)
COc1ccc(-c2nc(SCC(=O)Nc3nc4ccc(C)cc4s3)[nH]c(=O)c2C#N)cc1OC | 114% (inactive)
